For 90 compounds, inhibition results are on record in PubChem BioAssay AID588852 (The Scripps Research Institute Molecular Screening Center, 2011).

Out of some 360,000 compounds screened, about 4,600 (1.3%) were called active. This is one part of a sample in which actives are shown more often than they occur.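 How the source made its calls: active means percent inhibition above its own plate's cutoff, namely the mean of that plate's compound wells plus 3 SD; inactive means the rest.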

Sequence of Muscarinic acetylcholine receptor M1 (Homo sapiens) (P11229 whole entry, looked up): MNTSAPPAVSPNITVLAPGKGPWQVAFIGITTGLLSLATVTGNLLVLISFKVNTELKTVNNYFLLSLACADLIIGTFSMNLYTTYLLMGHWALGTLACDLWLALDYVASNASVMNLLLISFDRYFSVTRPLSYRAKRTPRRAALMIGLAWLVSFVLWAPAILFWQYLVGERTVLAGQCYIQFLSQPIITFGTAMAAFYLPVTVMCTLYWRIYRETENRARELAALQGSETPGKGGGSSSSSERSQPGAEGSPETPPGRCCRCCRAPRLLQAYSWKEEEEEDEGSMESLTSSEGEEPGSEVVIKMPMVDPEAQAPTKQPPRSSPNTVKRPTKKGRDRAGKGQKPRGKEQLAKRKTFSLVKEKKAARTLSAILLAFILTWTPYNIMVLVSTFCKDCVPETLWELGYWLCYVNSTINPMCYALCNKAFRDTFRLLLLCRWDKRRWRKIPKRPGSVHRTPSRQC

The assay concerns the target Muscarinic acetylcholine receptor M1 (Homo sapiens) (UniProt P11229). The assay is described as follows: human M1 muscarinic receptor antagonists, primary screen, CHO-K1 cells, Fluo-8 calcium fluorescence, 1536-well (AID 588852).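 Further: peak over basal fluorescence ratio during 140 s after agonist addition; 0% = ACh EC80 plus DMSO and 100% = DMSO alone without agonist.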 Conditions: CHO-K1 hM1, Fluo-8 calcium fluorescence, ACh EC80 antagonist; at 3 µM; stronger effect = higher value.
As a reminder, the inhibition is the change of the read-out against control, counted positive when it falls. `Cc1cc(C)n(CC(=O)Nc2ccc([N+](=O)[O-])cc2)n1`: the inhibition is -1.63% (inactive).

With `O=C(c1ccccc1)C(O)(CN1CCCCC1)c1ccccc1` (stereo not given), the inhibition is 1.74% (inactive).

Consider `CC(=O)Nc1ccc(C(=O)CSc2nnc(Cc3ccccc3)o2)cc1`, for which the inhibition is -12.2% (inactive).

As for `COc1ccc(-c2cc(C(=O)n3cnc4ccccc43)c3ccccc3n2)cc1`, the inhibition is -11.1% (inactive).

Take `O=S1(=O)CC(N2CCN(c3ccccn3)CC2)CN1Cc1ccc(F)cc1` (stereo not given): the inhibition was -1.35% (inactive).

Consider `c1ccc2cc(OCCN3CCCC3)ccc2c1`, for which the inhibition was -1.41% (inactive).

With `CN(C)CCNC(=O)c1cccc(-c2cnc3c(NC=O)cc(-c4cccc(C(F)(F)F)c4)cn23)c1`, the inhibition is 2.76% (inactive).

Consider `CCc1ccc2c(c1)NC(=O)C2(C)Cc1ccc(OC(F)(F)F)cc1` (stereo not given), for which the inhibition was -13.1% (inactive).

As to `COc1ccc(-c2cc(NC=O)c3ncc(-c4cc(OC)c(OC)c(OC)c4)n3c2)c(OC)c1`, the inhibition is 5.71% (inactive).

As to `CC(C)CCNC(=O)c1[nH]c(C(F)(F)F)nc1-c1ccccc1`, the inhibition is -26.6% (inactive).

For the compound `CN(C)CCOC1c2ccccc2-c2ccccc21`, the inhibition is 12.7% (inactive).

On to `COc1ccc(C2CC(c3cccs3)=NN2C(=O)COC(=O)c2cc3ccccc3cc2O)cc1OC` (stereo not given), for which the inhibition was -1.73% (inactive).

For `CCOC(=O)c1ccc(NC(=O)Cn2cnc3cc(C)c(C)cc32)cc1`, the inhibition was 37.4% (active).

Turning to `Nc1nc2c(ncn2[C@@H]2O[C@H](CNS(=O)(=O)N3CCc4ccccc4C3)[C@@H](O)[C@H]2O)c(=O)[nH]1`, the inhibition was -4.64% (inactive).

Regarding `O=C(Nc1ccc(S(=O)(=O)Nc2nccs2)cc1)c1cc(-c2ccncc2)nc2ccccc12`, the inhibition is -10.5% (inactive).

For `C[C@@H](CN1CCC[C@H]1CN1C(N)=NC[C@@H]1Cc1ccccc1)N1C[C@@H](Cc2ccccc2)N(CCCC2CCCC2)C1=N`, the inhibition was 93.1% (active).

Turning to `O=C(c1ccccc1Oc1ccccc1)N1CCN(c2ccc(F)cc2)CC1`, the inhibition was 4.1% (inactive).

In the case of `O=C(CCS(=O)(=O)c1ccccc1Cl)Nc1ccc(S(=O)(=O)Nc2ncccn2)cc1`, the inhibition was -5.9% (inactive).

In the case of `O=C(CC1CCCCC1)Nc1c2c(nn1-c1ccc(F)cc1)CS(=O)(=O)C2`, the inhibition was 104% (active).

In the case of `CC(C)N(Cc1ccccc1)C(=O)COC(=O)c1ccccc1SCC(=O)N1CCCC1`, the inhibition is 32.7% (active).

Consider `O=S(=O)(c1cccc(Cn2nnc(-c3ccc(F)cc3)n2)c1)N1CCOCC1`, for which the inhibition was 27.1% (active).

For `Cc1ccc2c(Cl)c(C(=O)NCCCn3ccnc3)sc2c1`, the inhibition was -10.2% (inactive).

Consider `O=C(CCNc1n[nH]c(=O)[nH]c1=O)N/N=C\c1ccc(Br)cc1`, for which the inhibition is -20% (inactive).

As to `COC(=O)c1ccc(NC(=O)CN(c2ccc(C)cc2)S(=O)(=O)c2c(C)n[nH]c2C)cc1`, the inhibition was -8.36% (inactive).

For `CN1OC[C@@H]2CN(S(=O)(=O)c3cccc4ccccc34)[C@H](c3ccc(N4CCCCC4)cc3)C[C@@H]21`, the inhibition was 5.74% (inactive).

`COC(=O)C1=C(C)NC(=O)/C1=C/c1ccc(CNS(=O)(=O)c2ccc(C)cc2)o1`: the inhibition is 8.24% (inactive).

`c1ccc2cc3[nH]c(CN4CCCCC4)nc3cc2c1`: the inhibition is -5.8% (inactive).

Regarding `CCOC(=O)C1=CC[C@@H](c2ccncc2)N(S(=O)(=O)c2ccc(C)cc2)C1`, the inhibition is 24.6% (inactive).

`O=C(NCC(O)c1nc2ccccc2[nH]1)c1ccc(Br)cc1` (stereo not given): the inhibition is -13.3% (inactive).

With `CC1CC(C)CN(CC(=O)N2c3ccccc3CCc3ccccc32)C1` (stereo not given), the inhibition is 4.81% (inactive).

In the case of `O=C(O/N=C(/c1ccccc1)c1ccncc1)c1ccccc1[N+](=O)[O-]`, the inhibition was 0.78% (inactive).

Turning to `O=C(c1ccc(-n2cnnn2)cc1)N1CCN(C(c2ccccc2)c2ccccc2)CC1`, the inhibition is 78.5% (active).

`Cc1cccc(NS(=O)(=O)c2ccc(C)c(C(=O)NCC(c3ccccc3)N(C)C)c2)c1` (stereo not given): the inhibition is -6.04% (inactive).

For the compound `CC1=C(C(=O)N(C(C)C)C(C)C)CC(CC(=O)NCCCCc2ccccc2)C(=O)N1CCC1=CCCCC1` (stereo not given), the inhibition was -20.5% (inactive).

Take `CCC(=O)Nc1cc(C(F)(F)F)ccc1N1CCCC1`: the inhibition was 3.67% (inactive).

Take `COc1cc(C=C(OC(C)=O)c2ccc3c(c2)OCO3)cc(OC)c1OC`: the inhibition is 17.2% (inactive).

For the compound `O=C(COc1ccc(Cl)cc1)Nc1ccccc1CO`, the inhibition was 3.31% (inactive).

As for `COc1ccc(Cl)cc1-c1cc(C(=O)Nc2cc(OC)c(OC)c(OC)c2)[nH]n1`, the inhibition is 0.33% (inactive).

As to `CCCCNc1c(-c2ccc(OC)c(Sc3ccc(OC)cc3)c2)nc2ccc(Cl)cn12`, the inhibition was 19.9% (inactive).

Regarding `COCCn1c(SCC(=O)Nc2cc(OC)ccc2OC)nc2c(c1=O)SC(C)C2` (stereo not given), the inhibition was -11.7% (inactive).

On to `CCS(=O)(=O)Nc1ccc(C2=NN(S(=O)(=O)c3ccc(F)cc3)C(c3ccco3)C2)cc1` (stereo not given), for which the inhibition is -7.75% (inactive).

On to `CCOC(=O)C1=CCC2C(=O)N(Cc3ccccc3)C(=O)C12` (stereo not given), for which the inhibition was -8.51% (inactive).

With `CCn1c(C(C)C)n[nH]c1=S`, the inhibition was -7.45% (inactive).

As for `C[C@@H]1CN([C@H](C)CO)C(=O)c2cc(-c3ccc(F)cc3)cnc2O[C@H]1CN(C)C(=O)c1ccc(F)cc1`, the inhibition was -3.76% (inactive).

For `N#CC1(NC(=O)COC(=O)CSc2ccc(F)cc2)CCCCC1`, the inhibition is -5.4% (inactive).

Take `COC(C)(C)[C@]12CC(O)(C(C)C)ON1[C@H]1CCCCC1N2O` (stereo not given in full): the inhibition was 2.96% (inactive).

As for `Cc1ccccc1NC(=S)NC(=O)Cc1ccc(Cl)cc1`, the inhibition is 14.3% (inactive).

Turning to `COc1cccc(CNC(=O)CCC2CCCN(Cc3ccc(OC(F)F)cc3)C2)c1` (stereo not given), the inhibition is 20.6% (inactive).

`Cc1cc2cc3c(cc2nc1SCC(=O)Nc1c(C)cccc1C)CCC3`: the inhibition is -12.5% (inactive).

Turning to `CCCCN1C(=O)/C(=C2/C=CC=CN2C)SC1=S`, the inhibition was 37.9% (active).

In the case of `CCCCC(=O)N(C)c1c(CC)nc2c(OCc3ccc(Cl)cc3Cl)cccn12`, the inhibition was 23.1% (inactive).

For `COc1ccc(C(O)(C2CCCCC2)C(CN2CCCC2)c2ccccc2)cc1` (stereo not given), the inhibition is 10.3% (inactive).

Regarding `O=C(NCc1ccccc1Cl)C1CCN(c2ncnc3c2nc2n3CCCCC2)CC1`, the inhibition was -5.23% (inactive).

With `CC(C(=O)NC1CCCCC1)N1C(=O)c2cccc3cccc1c23` (stereo not given), the inhibition is 8.39% (inactive).

`CC(C)(c1ccccc1)c1ccc(OCCN2CCCC2)cc1`: the inhibition was 8.05% (inactive).

For `CN(C)CCCCCN(C)Cc1cc2ccccc2o1`, the inhibition was -3.73% (inactive).

Regarding `CCCNC(=S)NC1CC2CCCC(C1)N2CC(C)C` (stereo not given), the inhibition is 29.5% (inactive).

Turning to `CN(Cc1ccccc1)C(=O)CCC1CCN(C(=O)c2ccco2)CC1`, the inhibition was 31.3% (active).

As for `O=C1NC(O)CCN1C1CC(O)C(CO)O1` (stereo not given), the inhibition is 4.13% (inactive).

As to `Cc1cn([C@H]2C[C@H](O)[C@@H](/C=C/C(=O)NCCCc3ccccc3)O2)c(=O)[nH]c1=O`, the inhibition is -25.2% (inactive).

For the compound `CC(C)C(=O)Nc1nnc(Sc2ccc(N(C)C)cc2)s1`, the inhibition is -14.1% (inactive).

Consider `CC(=O)Nc1cc(-c2ccccc2F)cn2c(-c3cccc(C(F)(F)F)c3)cnc12`, for which the inhibition is -3.02% (inactive).

`CCOC(=O)N1CCN(C(=O)c2ccc3c(=O)n(CCc4ccc(OC)c(OC)c4)c(=O)[nH]c3c2)CC1`: the inhibition is 62.3% (active).

In the case of `OCCC1CN(Cc2ccc3nsnc3c2)CCN1C1CCCCC1` (stereo not given), the inhibition is 31.7% (active).

On to `O=C(NC1CC1)C1=C[C@H](c2coc3ccccc3c2=O)C[C@H](OCCCCO)O1`, for which the inhibition is -2.15% (inactive).

On to `CN(C)Cc1ccc(F)cc1Sc1cc(Cl)ccc1Cl`, for which the inhibition was 91.5% (active).

Regarding `CC1=C(C(=O)N(C(C)C)C(C)C)CC(CC(=O)NCC2CCCCC2)C(=O)N1Cc1ccccc1` (stereo not given), the inhibition is -28.2% (inactive).

As for `CCC(C(=O)Nc1ccc(C(C)C)cc1)c1ccccc1` (stereo not given), the inhibition was 37.1% (active).

Regarding `O=S(=O)(Nc1ccc(Oc2ncccn2)c(Cl)c1)c1ccc(F)cc1`, the inhibition is -16.8% (inactive).

Turning to `CN1CCN(C(=O)N2c3ccccc3CCc3ccccc32)CC1`, the inhibition is 96.2% (active).

`COc1ccc(/C=N/NC(=O)C(C)N(c2ccc(OC)cc2)S(C)(=O)=O)cc1` (stereo not given): the inhibition is 3.35% (inactive).

Take `CSCCC(c1nnnn1Cc1ccccc1)N1CCN(C/C=C/c2ccccc2)CC1` (stereo not given): the inhibition was -4.53% (inactive).

On to `CC(C)Cc1ccc(-c2cc3nc(NCc4cccc(Cl)c4)ccn3n2)cc1`, for which the inhibition is -8.68% (inactive).

Regarding `Nc1nc2c(ncn2[C@@H]2O[C@H](CNCc3ccc(OCCCN4CCOCC4)cc3)[C@@H](O)[C@H]2O)c(=O)[nH]1`, the inhibition was -12.3% (inactive).

As to `CN1OC[C@@H]2CN(C(=O)c3cccnc3)[C@H](c3ccc(N4CCCCC4)cc3)C[C@@H]21`, the inhibition was -0.12% (inactive).

`COC(=O)c1ccc(CNC(=O)c2ccc(S(=O)(=O)N3CCCCCC3)cc2)cc1`: the inhibition is -11.2% (inactive).

Take `COc1cc(C(=O)NCc2cc3cc(Cl)ccc3n2C)cc(OC)c1OC`: the inhibition was -19.2% (inactive).

For the compound `CCOC(=O)c1cc2cc(C)ccc2[nH]1`, the inhibition was 6.42% (inactive).

Take `O=C(CSc1nc(=O)n2ccccc2n1)Nc1ccc2c(c1)OCCO2`: the inhibition is 35.3% (active).

Take `Cc1ccccc1OCC(=O)Nc1ccc(N2CCN(C(=O)C(C)C)CC2)c(Cl)c1`: the inhibition was 34.5% (active).

Turning to `COc1ccc(C(CNC(=O)c2cccnc2SC)N2CCOCC2)cc1` (stereo not given), the inhibition is -5.53% (inactive).

As to `CCCCCC(O)(CCN1CCCCC1)c1ccccc1` (stereo not given), the inhibition is 99.8% (active).

In the case of `COc1ccc(CN(CC(=O)NC2CCCC2)C(=O)CCC(=O)Nc2cc(C)on2)cc1`, the inhibition is -0.71% (inactive).

`CC(C)(C)N(CC#CCC(O)(c1ccccc1)C1CCCC1)CCO` (stereo not given): the inhibition was 83.9% (active).

As to `CCCCNc1c(-c2cccc(Sc3ccc(OC)cc3)c2)nc2ccccn12`, the inhibition was 36.9% (active).

As for `Cc1ccc(C)c(NC(=O)CN(C)C(=O)COc2ccc3ccccc3c2)c1`, the inhibition is -15% (inactive).

As to `O=C(O)C1C2C=CC(O2)C1C(=O)NCCc1cccc(Cl)c1` (stereo not given), the inhibition was -2.69% (inactive).

`CCCCCCCCCCOC(=O)Cn1c(COc2ccc(C)cc2)[n+](C)c2ccccc21`: the inhibition was 30.8% (inactive).

As to `CC1=C(C(=O)N2CCOCC2)CC(CC(=O)NCCCN(C)C)C(=O)N1Cc1ccc(C(C)(C)C)cc1` (stereo not given), the inhibition was -15.7% (inactive).

As for `Fc1cccc2ncnc(OCc3ccccc3)c12`, the inhibition was -13.7% (inactive).
